Reference: ChEMBL document CHEMBL3433997, “St. Jude Leishmania screening dataset” (2016)

How the values were obtained:
Type in all cases: functional
[1] = biological target: Solute carrier family 2, facilitated glucose transporter member 1 (Homo sapiens) (UniProt P11166); assay: ST_JUDE_LEISH: Cytotoxicity at 2uM final concentration against transgenic Leishmania Mexicana promastigotes LmGLUT1 that are glucose transport deficient and complemented with the human glucose transporter GLUT1. Activity is measured by DNA content using SYBR green in vitro
Chain of Solute carrier family 2, facilitated glucose transporter member 1 (Homo sapiens) (P11166 whole entry): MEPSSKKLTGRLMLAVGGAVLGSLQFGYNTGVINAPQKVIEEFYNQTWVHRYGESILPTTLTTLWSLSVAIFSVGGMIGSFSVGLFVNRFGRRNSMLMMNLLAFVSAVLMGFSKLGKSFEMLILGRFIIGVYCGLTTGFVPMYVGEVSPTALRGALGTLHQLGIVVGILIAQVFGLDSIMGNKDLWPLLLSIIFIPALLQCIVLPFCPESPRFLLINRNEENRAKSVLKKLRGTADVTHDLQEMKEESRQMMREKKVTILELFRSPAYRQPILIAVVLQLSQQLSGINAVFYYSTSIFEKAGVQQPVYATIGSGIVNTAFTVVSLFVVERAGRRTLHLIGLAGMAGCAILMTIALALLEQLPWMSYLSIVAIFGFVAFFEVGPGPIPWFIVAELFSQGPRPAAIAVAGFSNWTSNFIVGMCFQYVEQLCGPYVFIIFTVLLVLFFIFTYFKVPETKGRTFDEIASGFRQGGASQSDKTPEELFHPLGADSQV

[2] = biological target: Hexose transporter 1 (Plasmodium falciparum) (UniProt O97467); assay: ST_JUDE_LEISH: Cytotoxicity at 2uM final concentration against transgenic Leishmania Mexicana promastigotes LmPfHT that are glucose transport deficient and complemented with the Plasmodium falciparum hexose transporter. Activity is measured by DNA content using SYBR green in vitro
[3] = biological target: Glucose transporter (Leishmania mexicana) (UniProt O61059); assay: ST_JUDE_LEISH: Cytotoxicity at 2uM final concentration against transgenic Leishmania Mexicana promastigotes LmGT2 that are glucose transport deficient and complemented with the L. Mexicana glucose transporter 2. Activity is measured by DNA content using SYBR green in vitro

## COc1ccc(C=NNc2cc(C)nc3ccc(OC)cc23)c(OC)c1
[1]
  inhibition: 8%
[2]
  inhibition: 7.55%
[3]
  inhibition: 2.56%

## Cc1cccc2nc(-c3cccc(-c4cccc(NC(=O)Nc5ccc(F)c(F)c5F)c4)c3)[nH]c12
[1]
  inhibition: 1.75%
[2]
  inhibition: 2.51%
[3]
  inhibition: 2.44%

## O=C(C=Cc1cccc(F)c1)NC1CCC(CCN2CCc3ccc(-c4cnccn4)cc3CC2)CC1 (centres undefined)
[1]
  inhibition: 14.4%
[2]
  inhibition: 14.2%
[3]
  inhibition: 13.1%
